Assay results taken from PubChem BioAssay AID1159580 (chemical genetic matrix, 2015).
The whole screen tested about 5,500 compounds, of which about 2,000 (36%) were called active. Inconclusive results (about 18%) are left out. Rule as the data show it: active = normalized growth mostly below about 0.91 (no sharp cut-off); inconclusive = no clear call, values can overlap the other calls; inactive = mostly above about 0.92. The list shows a part of the results.

Test: chemical genetic growth profiling, strain panel (AID 1159580);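 also: tested at 20 µM; growth read once vehicle control cultures reached saturation at 30 °C; 1 = growth at the plate median or of vehicle wells; lower values mean less growth of the strain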
Conditions: growth OD

Measured: normalized growth

CCCCC1C(=O)N(c2ccccc2)N(c2ccc(O)cc2)C1=O (stereo not given)
inactive: S. cerevisiae deletion strains, locus YJR075W, strain HOC1, stronger effect = lower value 0.998 | S. cerevisiae deletion strains, locus YKL009W, strain mrt4, stronger effect = lower value 1.01 | S. cerevisiae deletion strains, locus YKL068W, stronger effect = lower value 0.987 | S. cerevisiae deletion strains, locus YKL085W, strain MDH1 (second series), stronger effect = lower value 0.993 | S. cerevisiae deletion strains, locus YKL085W, strain MDH1, stronger effect = lower value 0.993 | S. cerevisiae deletion strains, locus YKL160W, strain elf1, stronger effect = lower value 1.03 | S. cerevisiae deletion strains, locus YKL190W, strain CNB1, stronger effect = lower value 1 | S. cerevisiae deletion strains, locus YKR001C, strain vps1, stronger effect = lower value 0.927 | S. cerevisiae deletion strains, locus YKR026C, strain gcn3, stronger effect = lower value 1.01 | S. cerevisiae deletion strains, locus YKR091W, strain srl3, stronger effect = lower value 0.996 | S. cerevisiae deletion strains, locus YLL001W, strain dnm1, stronger effect = lower value 1.02 | S. cerevisiae deletion strains, locus YLL026W, stronger effect = lower value 1 | S. cerevisiae deletion strains, locus YLL041C, strain sdh2, stronger effect = lower value 1 | S. cerevisiae deletion strains, locus YLR027C, strain aat2, stronger effect = lower value 0.994 | S. cerevisiae deletion strains, locus YLR039C, strain RIC1, stronger effect = lower value 0.963 | S. cerevisiae deletion strains, locus YLR058C, strain SHM2, stronger effect = lower value 0.976 | S. cerevisiae deletion strains, locus YLR102C, strain apc9, stronger effect = lower value 0.996 | S. cerevisiae deletion strains, locus YLR113W, strain HOG1, stronger effect = lower value 0.948 | S. cerevisiae deletion strains, locus YLR221C, strain rsa3, stronger effect = lower value 1.02 | S. cerevisiae deletion strains, locus YLR258W, strain gsy2, stronger effect = lower value 0.998 | S. cerevisiae deletion strains, locus YLR262C, strain YPT6 (second series), stronger effect = lower value 0.956 | S. cerevisiae deletion strains, locus YLR262C, strain YPT6, stronger effect = lower value 0.903 | S. cerevisiae deletion strains, locus YLR268W, strain sec22, stronger effect = lower value 1.04 | S. cerevisiae deletion strains, locus YLR320W, strain mms22, stronger effect = lower value 1.04 | S. cerevisiae deletion strains, locus YLR330W, strain CHS5, stronger effect = lower value 0.996 | S. cerevisiae deletion strains, locus YLR342W, strain FKS1 (second series), stronger effect = lower value 0.99 | S. cerevisiae deletion strains, locus YLR342W, strain FKS1, stronger effect = lower value 1.01 | S. cerevisiae deletion strains, locus YLR357W, strain rsc2, stronger effect = lower value 1.01 | S. cerevisiae deletion strains, locus YLR370C, strain arc18, stronger effect = lower value 1 | S. cerevisiae deletion strains, locus YLR371W, strain rom2, stronger effect = lower value 0.971 | S. cerevisiae deletion strains, locus YLR384C, strain iki3, stronger effect = lower value 0.997 | S. cerevisiae deletion strains, locus YLR418C, strain cdc73, stronger effect = lower value 1 | S. cerevisiae deletion strains, locus YML016C, strain PPZ1, stronger effect = lower value 0.991 | S. cerevisiae deletion strains, locus YML032C, strain rad52, stronger effect = lower value 0.996 | S. cerevisiae deletion strains, locus YML120C, strain ndi1, stronger effect = lower value 1.01 | S. cerevisiae deletion strains, locus YML124C, strain tub3, stronger effect = lower value 0.99 | S. cerevisiae deletion strains, locus YMR058W, strain fet3, stronger effect = lower value 1 | S. cerevisiae deletion strains, locus YMR078C, strain ctf18, stronger effect = lower value 0.986 | S. cerevisiae deletion strains, locus YMR125W, strain sto1, stronger effect = lower value 1 | S. cerevisiae deletion strains, locus YMR129W, stronger effect = lower value 1.01 | S. cerevisiae deletion strains, locus YMR205C, strain PFK2, stronger effect = lower value 1.02 | S. cerevisiae deletion strains, locus YMR223W, strain ubp8, stronger effect = lower value 0.968 | S. cerevisiae deletion strains, locus YMR231W, strain pep5, stronger effect = lower value 1 | S. cerevisiae deletion strains, locus YMR307W, strain GAS1, stronger effect = lower value 0.952 | S. cerevisiae deletion strains, locus YNL067W, strain RPL9B, stronger effect = lower value 0.999 | S. cerevisiae deletion strains, locus YNL071W, strain lat1, stronger effect = lower value 0.997 | S. cerevisiae deletion strains, locus YNL153C, strain GIM3, stronger effect = lower value 0.984 | S. cerevisiae deletion strains, locus YNL183C, strain NPR1, stronger effect = lower value 0.954 | S. cerevisiae deletion strains, locus YNL209W, strain ssb2, stronger effect = lower value 1 | S. cerevisiae deletion strains, locus YNL233W, strain BNI4, stronger effect = lower value 0.989 | S. cerevisiae deletion strains, locus YNL248C, strain rpa49, stronger effect = lower value 1.03 | S. cerevisiae deletion strains, locus YNL250W, strain rad50, stronger effect = lower value 0.985 | S. cerevisiae deletion strains, locus YNL271C, strain bni1, stronger effect = lower value 1 | S. cerevisiae deletion strains, locus YNL298W, strain CLA4, stronger effect = lower value 0.987 | S. cerevisiae deletion strains, locus YNL307C, strain MCK1, stronger effect = lower value 0.987 | S. cerevisiae deletion strains, locus YNL322C, strain KRE1 (second series), stronger effect = lower value 1.02 | S. cerevisiae deletion strains, locus YNL322C, strain KRE1, stronger effect = lower value 0.993 | S. cerevisiae deletion strains, locus YNR049C, strain mso1, stronger effect = lower value 1.01 | S. cerevisiae deletion strains, locus YNR052C, strain pop2, stronger effect = lower value 0.996 | S. cerevisiae deletion strains, locus YOL006C, strain TOP1, stronger effect = lower value 0.982 | S. cerevisiae deletion strains, locus YOL012C, strain htz1 0.972 | S. cerevisiae deletion strains, locus YOL147C, strain pex11, stronger effect = lower value 0.998 | S. cerevisiae deletion strains, locus YOR001W, strain rrp6, stronger effect = lower value 0.989 | S. cerevisiae deletion strains, locus YOR061W, strain CKA2, stronger effect = lower value 0.959 | S. cerevisiae deletion strains, locus YOR069W, strain VPS5, stronger effect = lower value 1 | S. cerevisiae deletion strains, locus YOR070C, strain gyp1, stronger effect = lower value 1.02 | S. cerevisiae deletion strains, locus YOR080W, strain dia2, stronger effect = lower value 0.993 | S. cerevisiae deletion strains, locus YOR083W, strain WHI5, stronger effect = lower value 1.04 | S. cerevisiae deletion strains, locus YOR106W, strain vam3, stronger effect = lower value 1.02 | S. cerevisiae deletion strains, locus YOR136W, strain idh2, stronger effect = lower value 0.983 | S. cerevisiae deletion strains, locus YOR144C, strain elg1, stronger effect = lower value 0.985 | S. cerevisiae deletion strains, locus YOR184W, strain ser1, stronger effect = lower value 0.983 | S. cerevisiae deletion strains, locus YOR231W, strain MKK1, stronger effect = lower value 0.987 | S. cerevisiae deletion strains, locus YOR265W, strain rbl2, stronger effect = lower value 0.996 | S. cerevisiae deletion strains, locus YOR270C, strain vph1, stronger effect = lower value 1.03 | S. cerevisiae deletion strains, locus YOR290C, strain snf2, stronger effect = lower value 1.02 | S. cerevisiae deletion strains, locus YOR316C, strain cot1, stronger effect = lower value 0.989 | S. cerevisiae deletion strains, locus YPL051W, strain arl3, stronger effect = lower value 1.01 | S. cerevisiae deletion strains, locus YPL055C, strain LGE1, stronger effect = lower value 0.938 | S. cerevisiae deletion strains, locus YPL078C, strain atp4, stronger effect = lower value 1.02 | S. cerevisiae deletion strains, locus YPL106C, strain sse1, stronger effect = lower value 1.02 | S. cerevisiae deletion strains, locus YPL240C, strain hsp82, stronger effect = lower value 1.01 | S. cerevisiae deletion strains, locus YPL241C, strain CIN2, stronger effect = lower value 0.99 | S. cerevisiae deletion strains, locus YPL256C, strain CLN2, stronger effect = lower value 0.953 | S. cerevisiae deletion strains, locus YPR119W, strain clb2, stronger effect = lower value 0.982 | S. cerevisiae deletion strains, locus YPR141C, strain kar3, stronger effect = lower value 0.972 | S. cerevisiae deletion strains, locus YPR163C, strain tif3, stronger effect = lower value 0.986 | S. cerevisiae deletion strains, locus YPR167C, strain met16, stronger effect = lower value 0.987 | S. cerevisiae deletion strains, strain wtn01, stronger effect = lower value 1 | S. cerevisiae strains, strain wild type, stronger effect = lower value 1
